For 93 compounds, inhibition results are on record in PubChem BioAssay AID624330 (Southern Research Specialized Biocontainment Screening …, 2012).

Out of some 340,000 compounds screened, about 2,100 (0.62%) were called active. A selection follows. Measured potencies and affinities stand elsewhere. Values without a mark were called inactive.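 The calls were made as follows: active = first-screen hits whose inhibition reached a set limit at any dose in the follow-up dose series; inconclusive = inhibition above the set first-screen limit but never retested; inactive = the rest.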

Chain of Rac GTPase-activating protein 1 (Homo sapiens) (Q9H0H5 whole entry, looked up): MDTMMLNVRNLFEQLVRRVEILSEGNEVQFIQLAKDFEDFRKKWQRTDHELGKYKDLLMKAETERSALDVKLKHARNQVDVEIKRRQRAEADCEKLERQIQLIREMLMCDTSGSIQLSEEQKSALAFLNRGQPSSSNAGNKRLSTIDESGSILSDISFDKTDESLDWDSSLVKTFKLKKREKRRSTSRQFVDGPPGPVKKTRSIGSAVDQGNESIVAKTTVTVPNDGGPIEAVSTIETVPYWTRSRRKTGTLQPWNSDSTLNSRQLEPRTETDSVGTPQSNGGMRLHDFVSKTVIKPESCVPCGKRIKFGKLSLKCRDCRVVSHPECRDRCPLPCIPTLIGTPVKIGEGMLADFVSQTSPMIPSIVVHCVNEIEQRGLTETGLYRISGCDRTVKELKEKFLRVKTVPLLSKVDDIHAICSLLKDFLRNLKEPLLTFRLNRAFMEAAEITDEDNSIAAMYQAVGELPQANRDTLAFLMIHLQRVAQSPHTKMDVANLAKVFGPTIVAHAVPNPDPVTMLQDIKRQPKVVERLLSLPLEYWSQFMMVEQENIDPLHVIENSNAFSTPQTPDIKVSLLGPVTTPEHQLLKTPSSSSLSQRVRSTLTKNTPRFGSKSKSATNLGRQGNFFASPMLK

The assay concerns the target Rac GTPase-activating protein 1 (Homo sapiens) (UniProt Q9H0H5). Nature of the assay: blockers of MgcRacGAP-driven Rac1 GTP hydrolysis – biochemical, ADP Hunter fluorescence, primary and confirmatory, confirmation (AID 624330).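 Also: fluorescence reports GDP produced by GAP-driven GTP hydrolysis.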 To be noted: MgcRacGAP-stimulated Rac1 GTP hydrolysis, at 30 µM, stronger effect = higher value, GST-tagged Rac1 F28L mutant substrate.
`C#CCOCCOCCOCCNc1nc(N2CCN(C(=O)CCCCCCCCCCNC(=O)[C@@H](CCC(=O)O)n3cc(CCCCCN)nn3)CC2)nc(N2CCN(C(=O)CCCCCCCCCCNC(=O)[C@@H](CCC(=O)O)n3cc(CCCCCN)nn3)CC2)n1`: the inhibition is 0.63%.

For the compound `CCn1c(C)nc2c(C)[n+](CC(=O)c3ccc(Br)cc3)ccc21`, the inhibition was 8.56%.

`CSc1nnc2ccc(-c3ccccn3)nn12`: the inhibition was -3.72%.

As for `COc1ccc(NC2CCCN(C(=O)c3cccc(C)n3)C2)cc1OC` (stereo not drawn), the inhibition was 26.1%.

On to `COc1cccc(/C=N/Nc2ncnc3c2ncn3Cc2ccccc2)c1O`, for which the inhibition is 7.53%.

As to `Oc1cccc(/C=N/Nc2ncnc3c2ncn3Cc2ccccc2)c1`, the inhibition was 15.2%.

`COc1cccc(C2C(C(=O)c3cccs3)=C(O)C(=O)N2CCN2CCOCC2)c1OC` (stereo not drawn): the inhibition is 10.9%.

As to `O=c1ccn([C@@H]2O[C@H](CNCC3=Cc4cc(O)ccc4OC3)[C@@H](O)[C@H]2O)c(=O)[nH]1`, the inhibition is 20%.

For `Cc1cn([C@H]2C[C@H](O)[C@@H](CNCc3ccccc3)O2)c(=O)[nH]c1=O`, the inhibition is 7%.

As to `COC(=O)c1ccc(CNC(=O)C2CCC(=O)N(CCc3ccccc3)C2)cc1` (stereo not drawn), the inhibition is 6.06%.

Turning to `Cn1c(=O)c([N+](=O)[O-])c(NCc2ccccc2Cl)c2ccccc21`, the inhibition was 8.45%.

As to `O=c1/c(=C/c2ccc([N+](=O)[O-])cc2)sc2n1CCCN=2`, the inhibition is 9.61%.

`O=c1/c(=C\c2ccc(F)cc2)sc2n1CCCN=2`: the inhibition was -5.16%.

On to `CN(C)c1ccc(/C=c2\sc3n(c2=O)CCCN=3)cc1`, for which the inhibition is 9.18%.

On to `O=c1/c(=C\c2ccc3c(c2)OCO3)sc2n1CCCN=2`, for which the inhibition was 8.3%.

Take `COc1ccc(CCNS(=O)(=O)c2cn(C)c(=O)n(C)c2=O)cc1OC`: the inhibition was -1.5%.

Turning to `CCc1ccccc1NC(=O)NCc1ccccn1`, the inhibition is 7.56%.

Take `Cc1ccc(C)c2c1cc(C)c1nnc(SCC(=O)Nc3nc4c(s3)CCCC4)n12`: the inhibition is 6.82%.

Turning to `CN(C)c1ccc(/C=C2\SC(=O)N(CC(O)Cn3c4ccccc4c4ccccc43)C2=O)cc1` (stereo not drawn), the inhibition is 9.97%.

Take `CC(=O)N1/C(=C/c2ccc(N(C)C)cc2)C(=O)c2ccccc21`: the inhibition was 10.6%.

Turning to `CC1=NN(c2cccc(F)c2)C(=O)/C1=C/c1ccc(N(C)C)cc1`, the inhibition is 4.18%.

Regarding `CCOC(=O)C1=NN(c2ccccc2)C(=O)/C1=C\c1ccc(N(C)C)cc1`, the inhibition is 14.6%.

For the compound `CN(C)c1ccc(/C=C2\CCCc3c2nc2ccccc2c3C(=O)O)cc1`, the inhibition was 28.8%.

With `CCOC(=O)CC1=NN(c2ccccc2)C(=O)/C1=C\c1ccc(N(C)C)cc1`, the inhibition was 12%.

For `CN(C)c1ccc(/C=C/c2nc3ccccc3c(=O)n2-c2ccc(C(=O)O)cc2)cc1`, the inhibition is 21.8%.

`CN(C)c1ccc(/C=C2\CCCCC2=O)cc1`: the inhibition was 22%.

Turning to `Cc1ccc(/C=C/C(=O)OCC(=O)NCCN2C(=O)CSC2=O)o1`, the inhibition was 5.03%.

With `Cc1nc(CNC(=O)C2CCC(=O)N(CCc3ccc(Cl)cc3)C2)sc1C` (stereo not drawn), the inhibition was 10.8%.

`COc1cc(/C=N/Nc2nc(Nc3ccccc3)nc(N3CCOCC3)n2)ccc1OC(=O)c1ccco1`: the inhibition was 8.66%.

For the compound `CN(C)c1ccc(-c2n(C)c3ccccc3[n+]2C)cc1`, the inhibition is 3.74%.

For the compound `CN(c1ccc(Cl)cc1)c1cc(=O)n(C)c2ccccc12`, the inhibition was -1.02%.

For `Cc1ccc(NC(=O)c2cccc(Oc3ccc([N+](=O)[O-])cc3)c2)c(C(=O)O)c1`, the inhibition is 7.38%.

For `O=C(Nc1ccc([N+](=O)[O-])cc1)c1cccc([N+](=O)[O-])c1`, the inhibition is 16.6%.

Regarding `Cc1cc(NC(=O)CN2C(=O)NC(C)(CC(C)C)C2=O)no1` (stereo not drawn), the inhibition was 3.59%.

On to `COc1ccc(C(=O)O)cc1NC(=S)NC(=O)/C=C/c1ccc(C(C)C)cc1`, for which the inhibition is 14.7%.

`COC(=O)c1cc(=O)n(Cc2cccs2)c(=NCc2cccs2)s1`: the inhibition was 3.47%.

For `CCOC(CN=c1nc(N(C)C)ss1)OCC`, the inhibition was 30.1%.

With `Cc1cc(C2(O)C(=O)Nc3ccccc32)ccc1F` (stereo not drawn), the inhibition was -6.52%.

Regarding `COc1cccc(-c2cc(C(F)(F)F)n3nc(C(=O)Nc4c(C)n(C)n(-c5ccccc5)c4=O)cc3n2)c1`, the inhibition is 7.24%.

On to `O=C(Nc1ccccc1Cl)Nc1ccccc1Cl`, for which the inhibition was 10.3%.

Regarding `O=C(Nc1ccccc1Cl)c1ccc(C(=O)Nc2ccccc2Cl)cc1`, the inhibition was 3.72%.

Consider `Cc1n[nH]c(C)c1N1C(=O)c2cccc3cc(Br)cc(c23)C1=O`, for which the inhibition is 15.9%.

`O=C(N/N=C/c1ccc(F)cc1)c1ccccc1`: the inhibition is 5.65%.

Turning to `O=C(N/N=C/c1ccccc1)c1ccc(-c2ccccc2)cc1`, the inhibition was 5.75%.

In the case of `O=C(NCc1ccccc1)C1Cc2ccccc2CN1C(=O)c1ccco1` (stereo not drawn), the inhibition was 6.98%.

As for `COc1cc(/C=N/O)cc(Br)c1OCc1ccc(Cl)cc1`, the inhibition is 0.88%.

For `CCCCN(C(=O)Cn1nnc2ccccc21)C(C(=O)NCCOC)c1cccs1` (stereo not drawn), the inhibition is 9.34%.

As for `O=[N+]([O-])c1ccc(O)c2cccnc12`, the inhibition was 5.34%.

As for `O=C(O)c1ccccc1Nc1ccc([N+](=O)[O-])c2nonc12`, the inhibition is 5.2%.

As for `CS(=O)(=O)c1ccc(C(=O)Nc2ccc(S(=O)(=O)N3CCCCC3)cc2)cc1`, the inhibition was 3.97%.

As for `Nc1nc2ccc([N+](=O)[O-])cc2[nH]1`, the inhibition was 0.04%.

On to `O=c1[nH]c2cc([N+](=O)[O-])ccc2c2ccccc12`, for which the inhibition was 2.35%.

As for `O=C1N(C2CCCC2)C[C@@H]2C[C@@H](c3cn[nH]c3-c3ccc(Cl)cc3)N3CCC[C@@]123`, the inhibition was 7.84%.

Turning to `COc1ccc(CN2C3CCC2CC(NC(=O)c2cc(OC)c(OC)c(OC)c2)C3)cc1` (stereo not drawn), the inhibition is 9.16%.

For `Cc1ccc(S(=O)(=O)N(C)CC(=O)Nc2ncccc2C)cc1`, the inhibition is -0.45%.

With `CCCNC(=S)N1CC2(C)CN(C(=O)C(=O)OC)CC(C)(C1)C2=O`, the inhibition was 2.02%.

In the case of `CC(=O)N(c1ccccc1)c1nnc(-c2cnc(C)cn2)s1`, the inhibition was -6.48%.

For `Cc1c(O)ccc2c3c(c(=O)oc12)CCC(C)C3` (stereo not drawn), the inhibition is 29.3%.

As to `CC(=O)Oc1ccc2c3c(c(=O)oc2c1C)CCCC3`, the inhibition was 4.5%.

As to `CCOC(=O)CSc1nc2c(sc(=S)n2-c2ccccc2OC)c(=O)n1-c1ccccc1OC`, the inhibition was 3.56%.

In the case of `COc1cc(C(C)=O)ccc1OCC(O)CNCC(O)c1ccccc1` (stereo not drawn), the inhibition is 20.6%.

Turning to `COc1ccc(CCN(C)CC(O)COc2ccc(C(C)=O)cc2OC)cc1OC` (stereo not drawn), the inhibition was 16.6%.

On to `CC(=O)Nc1ccc(CN2CCCC(CCC(=O)NCc3ccccc3F)C2)cc1` (stereo not drawn), for which the inhibition is 3.48%.

Take `CCN1CCN(CCNC(=O)C2CCCN(Cc3nc(-c4cccc(Cl)c4)oc3C)C2)CC1` (stereo not drawn): the inhibition was 5.46%.

On to `O=C(c1cccs1)N1CCN(Cc2ccccc2)CC1`, for which the inhibition is 7.61%.

`O=C(c1cccc(Cl)c1)N1CCN(Cc2ccc3c(c2)OCO3)CC1`: the inhibition is 7.04%.

For `O=C(c1cccc(C(=O)N2CCN(Cc3ccccc3)CC2)c1)N1CCN(Cc2ccccc2)CC1`, the inhibition was 9.35%.

In the case of `O=C(c1cccs1)N1CCN(Cc2cccnc2)CC1`, the inhibition was 30.4%.

For the compound `CCSc1nnc(-c2cccc(S(=O)(=O)N(C)C)c2)n1-c1cc(OC)ccc1OC`, the inhibition is 1.21%.

Turning to `Cc1ccc(OCCCC(=O)N(C)CC(=O)Nc2ccccc2Cl)cc1`, the inhibition is 2.87%.

Take `CC(C)[C@H](NC(=O)c1ccco1)C(=O)Nc1ccc(N2CCCCCC2)cc1`: the inhibition was 9.75%.

Regarding `O=C(c1ccccc1)c1c[nH]c(C(=O)NCc2cccnc2)c1`, the inhibition was -1.95%.

On to `COc1ccc2c(c1)CCc1c(C(=O)N(C)c3ccccc3)noc1-2`, for which the inhibition is 7.96%.

As for `Cc1ccsc1/C=C(\C#N)C(=O)NCc1ccco1`, the inhibition is 2.06%.

Consider `Cc1sccc1/C=N/NC(=O)c1ccco1`, for which the inhibition is 3.82%.

`CC(=O)Oc1ccc(C(=O)Cc2ccc3ccccc3n2)c(O)c1C`: the inhibition was -0.13%.

Regarding `Cc1c(O)ccc(/C(Cc2ccc3ccccc3n2)=N\N)c1O`, the inhibition is 14.8%.

For the compound `O=C(NCC1CCCO1)c1cnn2c(C(F)F)cc(C3CC3)nc12` (stereo not drawn), the inhibition is -0.05%.

Turning to `CCC(CO)Oc1cc(NCc2cccc(F)c2)c2ncn(C(C)C)c2c1` (stereo not drawn), the inhibition was 6.74%.

In the case of `COc1cc(/C=C/C(=O)OCC(=O)N2CCCCCC2)ccc1OCC#N`, the inhibition is 3.21%.

Take `Nc1ccccc1N1CCN(C(=O)c2ccccc2)CC1`: the inhibition is 12.8%.

As to `COc1ccc(OCc2cc(C(=O)NC(C)c3nc(C)cs3)no2)c(Cl)c1` (stereo not drawn), the inhibition is 7.35%.

As to `Brc1ccc(-c2ccccc2)cc1`, the inhibition is 1.25%.

Take `Oc1c(Br)cc(C2N=C(c3ccccc3)NO2)cc1Br` (stereo not drawn): the inhibition is -1.87%.

Consider `C/C(=N\NC(=O)CNC(=O)c1ccccc1F)c1ccco1`, for which the inhibition is 2.16%.

In the case of `O=C(COC(=O)CNC(=O)c1cccs1)Nc1ccccc1C(F)(F)F`, the inhibition is 8.33%.

Consider `CN(CC(=O)Nc1cc(Cl)cc(Cl)c1)Cc1cccs1`, for which the inhibition was 3.5%.

For `CC(=O)c1ccc(NC(=O)COC(=O)Cc2ccsc2)cc1`, the inhibition is 8.16%.

For `CCOc1ccc(NC(=O)COC(=O)Cc2ccsc2)cc1`, the inhibition was 2.81%.

For the compound `Cc1ccc(NC(=O)COC(=O)CCC(=O)c2cccs2)cc1`, the inhibition is 6.66%.

In the case of `COc1ccc(NC(=O)COC(=O)CNC(=O)c2cccs2)cc1Cl`, the inhibition was 2.23%.

For `CCCOC(=O)c1ccc(NC(=O)CN(C)Cc2cccs2)cc1`, the inhibition is 10.3%.

`CCN(CC)c1ccc(NC(=O)COC(=O)c2cccs2)cc1`: the inhibition is 21.8%.
